Assay in all cases: protein-binding microarray (PBM); PBM: ~300 nM protein, 6 mM HEPES pH 7.8, 80 mM KCl, 0.5 mM EDTA, 0.5 mM EGTA, 6% glycerol, 35 ng/ul poly-dIdC, 1% milk, 1 h, room temperature; Ap Aiptasia and Nv Nematostella (sea anemones) / Co Capsaspora / Aq Amphimedon (sponge) / Dm Drosophila / Hu human; RHD is the Rel homology domain; high values mean tight binding
Details in all cases: dsDNA, one strand shown

For one experiment, the target named is T1, GST-Ap-NF-kB RHD (Exaiptasia pallida (Aiptasia), UniProt A0A913YAJ5 2-422).
T1 sequence: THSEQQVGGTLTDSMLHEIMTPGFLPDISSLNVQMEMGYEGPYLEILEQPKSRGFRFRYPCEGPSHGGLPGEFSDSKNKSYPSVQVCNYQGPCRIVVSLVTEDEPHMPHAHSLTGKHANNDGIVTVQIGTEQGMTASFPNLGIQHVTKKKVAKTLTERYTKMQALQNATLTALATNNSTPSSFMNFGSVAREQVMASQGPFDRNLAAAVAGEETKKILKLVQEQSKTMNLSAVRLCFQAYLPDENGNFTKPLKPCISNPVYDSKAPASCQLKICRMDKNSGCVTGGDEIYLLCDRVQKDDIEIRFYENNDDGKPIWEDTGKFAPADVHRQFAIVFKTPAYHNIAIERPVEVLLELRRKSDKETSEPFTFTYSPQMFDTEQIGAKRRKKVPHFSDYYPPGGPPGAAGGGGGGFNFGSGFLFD

Experiment [1] concerns the target T2, GST-Nv-NF-kB (Cys allele) (Nematostella vectensis, UniProt E5G601 2-411).
T2 sequence: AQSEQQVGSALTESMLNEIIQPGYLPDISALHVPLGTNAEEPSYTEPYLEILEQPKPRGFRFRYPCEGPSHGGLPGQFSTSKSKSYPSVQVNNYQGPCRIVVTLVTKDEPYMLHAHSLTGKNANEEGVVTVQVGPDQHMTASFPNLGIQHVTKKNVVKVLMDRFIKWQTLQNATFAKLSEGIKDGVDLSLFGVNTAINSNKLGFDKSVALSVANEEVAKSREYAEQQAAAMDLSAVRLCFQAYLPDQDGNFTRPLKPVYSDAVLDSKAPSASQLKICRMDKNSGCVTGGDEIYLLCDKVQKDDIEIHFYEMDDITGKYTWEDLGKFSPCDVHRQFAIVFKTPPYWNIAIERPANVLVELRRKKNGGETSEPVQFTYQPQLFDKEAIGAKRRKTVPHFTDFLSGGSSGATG

The target in a further experiment is T3, GST-Co-NF-kB (Capsaspora owczarzaki, UniProt F1ARL5 200-546).
T3 sequence: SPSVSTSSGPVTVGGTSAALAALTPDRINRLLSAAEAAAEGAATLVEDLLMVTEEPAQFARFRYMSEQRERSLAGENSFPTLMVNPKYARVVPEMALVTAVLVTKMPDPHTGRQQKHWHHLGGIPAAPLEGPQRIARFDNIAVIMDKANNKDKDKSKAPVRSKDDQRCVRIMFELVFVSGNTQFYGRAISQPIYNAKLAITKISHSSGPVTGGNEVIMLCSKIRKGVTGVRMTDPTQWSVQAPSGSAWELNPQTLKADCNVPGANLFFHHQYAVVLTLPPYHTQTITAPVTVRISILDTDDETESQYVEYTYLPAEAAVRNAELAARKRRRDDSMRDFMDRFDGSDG

The target in another experiment is T4, GST-Dm-Relish (Drosophila melanogaster, UniProt Q94527 99-473).
T4 sequence: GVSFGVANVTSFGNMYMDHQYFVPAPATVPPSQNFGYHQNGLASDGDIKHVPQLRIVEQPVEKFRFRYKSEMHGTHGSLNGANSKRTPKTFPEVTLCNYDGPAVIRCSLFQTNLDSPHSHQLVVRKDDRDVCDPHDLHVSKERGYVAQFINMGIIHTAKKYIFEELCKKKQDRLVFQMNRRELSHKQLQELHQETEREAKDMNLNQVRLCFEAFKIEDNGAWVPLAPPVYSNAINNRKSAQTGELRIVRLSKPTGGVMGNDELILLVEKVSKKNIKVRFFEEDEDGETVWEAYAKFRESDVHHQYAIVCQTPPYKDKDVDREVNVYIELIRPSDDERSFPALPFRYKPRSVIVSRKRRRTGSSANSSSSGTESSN

In the next experiment the target is T5, GST-Aq-NF-kB (Amphimedon queenslandica, UniProt A9Y5G7 2-389).
T5 sequence: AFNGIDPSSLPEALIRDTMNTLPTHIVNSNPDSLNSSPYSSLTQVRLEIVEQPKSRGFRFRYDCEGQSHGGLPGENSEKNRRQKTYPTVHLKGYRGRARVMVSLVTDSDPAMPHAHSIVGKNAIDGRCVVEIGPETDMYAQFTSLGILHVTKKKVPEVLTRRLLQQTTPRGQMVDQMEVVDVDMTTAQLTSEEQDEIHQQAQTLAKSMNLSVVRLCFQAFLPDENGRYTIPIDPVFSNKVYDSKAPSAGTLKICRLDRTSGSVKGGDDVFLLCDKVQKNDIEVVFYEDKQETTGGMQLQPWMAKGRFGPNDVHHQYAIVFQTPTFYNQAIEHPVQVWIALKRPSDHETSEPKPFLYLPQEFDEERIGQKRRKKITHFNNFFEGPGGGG

Another experiment has as its target GST-Hu-p50 (Homo sapiens, UniProt P19838 7-356).

Chain of GST-Hu-p50 (P19838 7-356): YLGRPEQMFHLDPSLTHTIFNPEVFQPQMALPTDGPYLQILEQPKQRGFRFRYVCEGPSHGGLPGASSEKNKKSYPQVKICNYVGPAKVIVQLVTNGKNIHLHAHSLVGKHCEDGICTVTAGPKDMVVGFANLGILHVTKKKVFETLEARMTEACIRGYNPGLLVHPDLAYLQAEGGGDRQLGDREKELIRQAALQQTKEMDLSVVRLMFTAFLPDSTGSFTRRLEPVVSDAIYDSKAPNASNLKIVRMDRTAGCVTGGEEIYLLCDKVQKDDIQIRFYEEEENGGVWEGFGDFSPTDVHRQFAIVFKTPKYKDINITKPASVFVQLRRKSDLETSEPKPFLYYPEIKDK

For the sequence “CCGATTAACATCAAGGGGGGAACTGATGTTAATCGGGTCTTGATTCGCTTGACGCTGCTG”, the binding signal amounted to 6.46 z-score with GST-Ap-NF-kB RHD; 5.69 z-score in experiment [1]; 7.52 z-score with GST-Co-NF-kB; 3.7 z-score with GST-Dm-Relish; 5.19 z-score in the experiment with GST-Aq-NF-kB; 5.52 z-score in the experiment with GST-Hu-p50.
As to “CCGATTAACATCAGGGGATATACTGATGTTAATCGGGTCTTGATTCGCTTGACGCTGCTG”, the binding signal in the experiment with GST-Ap-NF-kB RHD was found to be 5.2 z-score; in experiment [1], 4.91 z-score; with GST-Co-NF-kB, 3.57 z-score; with GST-Dm-Relish, 7.81 z-score; with GST-Aq-NF-kB it was 4.48 z-score; in the experiment with GST-Hu-p50 it was 4.04 z-score.
With “CCGATTAACATCAAAAAACCCCGTGATGTTAATCGGGTCTTGATTCGCTTGACGCTGCTG”, the binding signal with GST-Ap-NF-kB RHD came out at 7.4 z-score; in experiment [1], 7.45 z-score; in the experiment with GST-Co-NF-kB it was 3.92 z-score; with GST-Dm-Relish, 8.97 z-score; with GST-Aq-NF-kB it was 7.03 z-score; with GST-Hu-p50 it was 6.45 z-score.
For “CCGATTAACATCAGAAAGTTCCCTGATGTTAATCGGGTCTTGATTCGCTTGACGCTGCTG”, the binding signal in the experiment with GST-Ap-NF-kB RHD stood at 4.17 z-score; in experiment [1], 4.74 z-score; with GST-Co-NF-kB, 3.54 z-score; with GST-Dm-Relish, 6.32 z-score; with GST-Aq-NF-kB, 5.8 z-score; in the experiment with GST-Hu-p50, 4.18 z-score.
On to “CCGATTAACATCAGGGCACCCCCTGATGTTAATCGGGTCTTGATTCGCTTGACGCTGCTG”, for which the binding signal with GST-Ap-NF-kB RHD was determined as 6.14 z-score; in experiment [1], 4.52 z-score; with GST-Co-NF-kB, 2.4 z-score; with GST-Dm-Relish, 8.28 z-score; with GST-Aq-NF-kB, 7.23 z-score; with GST-Hu-p50 it was 4.75 z-score.
Regarding “CCGATTAACATCAGGGGGAGTCATGATGTTAATCGGGTCTTGATTCGCTTGACGCTGCTG”, the binding signal with GST-Ap-NF-kB RHD is 5.67 z-score; in experiment [1] it was 4.38 z-score; with GST-Co-NF-kB, 4.79 z-score; with GST-Dm-Relish it was 3.88 z-score; with GST-Aq-NF-kB it was 4.55 z-score; with GST-Hu-p50 it was 4.72 z-score.
Turning to “CCGATTAACATCAGGAGTGCCCCTGATGTTAATCGGGTCTTGATTCGCTTGACGCTGCTG”, the binding signal in the experiment with GST-Ap-NF-kB RHD amounted to 2.63 z-score; in experiment [1], 2.03 z-score; with GST-Co-NF-kB, 1.41 z-score; in the experiment with GST-Dm-Relish, 2.25 z-score; with GST-Aq-NF-kB, 5 z-score; with GST-Hu-p50, 2.25 z-score.
In the case of “CCGATTAACATCACAGAAACCCCTGATGTTAATCGGGTCTTGATTCGCTTGACGCTGCTG”, the binding signal with GST-Ap-NF-kB RHD was 5.66 z-score; in experiment [1], 4.62 z-score; with GST-Co-NF-kB it was 1.21 z-score; with GST-Dm-Relish, 6.6 z-score; with GST-Aq-NF-kB it was 4.61 z-score; in the experiment with GST-Hu-p50, 5.39 z-score.
For “CCGATTAACATCACGGAATTCCCTGATGTTAATCGGGTCTTGATTCGCTTGACGCTGCTG”, the binding signal with GST-Ap-NF-kB RHD amounted to 6.01 z-score; in experiment [1], 6.74 z-score; in the experiment with GST-Co-NF-kB, 3.4 z-score; in the experiment with GST-Dm-Relish, 7.05 z-score; in the experiment with GST-Aq-NF-kB, 7.07 z-score; with GST-Hu-p50 it was 4.62 z-score.
On to “CCGATTAACATCAGGGGGTTAAATGATGTTAATCGGGTCTTGATTCGCTTGACGCTGCTG”, for which the binding signal with GST-Ap-NF-kB RHD amounted to 4.33 z-score; in experiment [1], 4.07 z-score; with GST-Co-NF-kB it was 3.62 z-score; with GST-Dm-Relish it was 5.86 z-score; with GST-Aq-NF-kB, 4.49 z-score; in the experiment with GST-Hu-p50, 4.29 z-score.
With “CCGATTAACATCAGAGTATCCCCTGATGTTAATCGGGTCTTGATTCGCTTGACGCTGCTG”, the binding signal was 5.9 z-score in the experiment with GST-Ap-NF-kB RHD; 4.9 z-score in experiment [1]; 4.05 z-score with GST-Co-NF-kB; 3.14 z-score in the experiment with GST-Dm-Relish; 3.98 z-score with GST-Aq-NF-kB; 4.2 z-score with GST-Hu-p50.
With “CCGATTAACATCATACTTCCCCATGATGTTAATCGGGTCTTGATTCGCTTGACGCTGCTG”, the binding signal stood at 3.97 z-score in the experiment with GST-Ap-NF-kB RHD; 4.88 z-score in experiment [1]; 4.69 z-score with GST-Co-NF-kB; 3.18 z-score with GST-Dm-Relish; 3.58 z-score with GST-Aq-NF-kB; 4.41 z-score with GST-Hu-p50.
As for “CCGATTAACATCACGGGGTTTTCTGATGTTAATCGGGTCTTGATTCGCTTGACGCTGCTG”, the binding signal with GST-Ap-NF-kB RHD was 6.68 z-score; in experiment [1], 6.13 z-score; with GST-Co-NF-kB, 2.98 z-score; in the experiment with GST-Dm-Relish, 8.05 z-score; with GST-Aq-NF-kB it was 5.9 z-score; in the experiment with GST-Hu-p50 it was 5.61 z-score.

Values taken from article PMC5700166.
